Laboratory results: PubChem BioAssay (NCI)
About 79,000 compounds went through this panel and 15% of them were active in at least one assay; those are over-represented in the sample as a whole. Unmarked numbers belong to inactive results. No stated cut-off is given here; in the data, active means growth inhibition above about 70%; inactive means the rest.

experiment: NCI Yeast Anticancer Drug Screen. Data for the rad52 strain (AID 147);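 further: 0% = growth of vehicle-treated control cultures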; conditions: S. cerevisiae rad52 mutant growth inhibition; at 1.2 µM; stronger effect = higher value
In short: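 Measured: yeast growth inhibition. System: strain with a defined DNA damage repair alteration. Reference: vehicle-treated control cultures.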

Compound	growth inhibition [%]
CC(C)C(=O)CC(Sc1ccc(N)cc1)c1ccccc1 (stereo not given)	2
CC(C)OP(=O)(OC(C)C)/C(Cl)=N/Nc1ccc([N+](=O)[O-])cc1	-10
O=[N+]([O-])c1cc(Cl)ccc1S(=O)(=O)c1ccc(Cl)cc1[N+](=O)[O-]	-25
CCCCCCNCCCNc1c2cc(OC)ccc2nc2cccc([N+](=O)[O-])c12	8
N#CCC(=O)N/N=C(\c1ccccc1)C(c1ccccc1)C1(O)C(=O)Nc2c(Cl)ccc(Cl)c21 (stereo not given)	0
CN(C)CCNCCCNc1c2ccccc2nc2cccc([N+](=O)[O-])c12	23
CCC[CH2][Ge]([CH2]CCC)([CH2]CCC)[O]C(=O)C(O)c1ccccc1 (stereo not given)	1
COc1ccc(-c2cc(-c3cc(C)cc(Cl)c3O)nc3[nH]c(=S)[nH]c(=S)c23)cc1	1
O=[N+]([O-])c1ccc(/C=C\c2ccc3c(c2)OCO3)c([N+](=O)[O-])c1	3
O=C1c2ccccc2N2OC3(N4CCCC4)CCCCC3C12c1ccccc1 (stereo not given)	-4
CC(C)OC(=O)NNc1cc(Cl)ccc1Cl	0
Cc1oc2ccccc2c(=O)c1Cn1nnc2ccccc21	-1
CC1(C)OC(=O)C(=Cc2ccc([N+](=O)[O-])s2)C(=O)O1	-17
CCN(CC)CCCNc1ccc([N+](=O)[O-])c2nc3ccc(OC)cc3c(NCCCN(CC)CC)c12	15
COc1cccc(/C=C2\S/C(=N/Nc3nc(-c4ccc([N+](=O)[O-])cc4)cs3)NC2=O)c1O	15
